This is a sample that favours compounds with a hit; in the whole collection about 3.3% have one here.
Calb FLC: affects C. albicans growth with fluconazole; growth inhibition, % (concentration not given with the values); C. albicans CaCi-2 (fluconazole-resistant clinical isolate) + fluconazole, Alamar Blue growth, 48 h; AID 1979; actives 0.57% (n = 300,000);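 active means growth inhibition above about 58% in most replicates, limit read from the data, passing the limit was not always enough; inconclusive means exactly half the replicates above a set limit; inactive means most replicates below a set limit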;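 further: all wells also contain fluconazole at 8 µg/ml as a sub-toxic cotreatment; 0% = median of DMSO wells and 100% = median of geldanamycin control wells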
Efflux pump inh: antifungal efflux pump inhibition, Nile Red retention | S. cerevisiae Candida pump triplex | actives 0.44% (n = 330,000) | inhibition, % at 10 µM;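 active means plate passing quality check with inhibition over a set limit, or well fluorescence over plate mean plus 4 SD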;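 further: Nile Red retained in pooled yeast measured as flow cytometry median fluorescence; 0% = buffer negative control and 100% = Enniatin B positive control; higher means more Nile Red kept so more efflux inhibition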
Cardio protect: modulators protecting cardiomyocytes from myocardial damage | H9c2 cardiomyocytes, H2O2 injury protection, ATPLite, 2 h | protection from H2O2 cell death, % at 20 µM | actives 0.63% (n = 360,000);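 active means compounds giving at least 50% protection of heart cells from peroxide-induced death in the single-dose screen, raw or plate-pattern-corrected value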;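 further: 0% = DMSO wells with peroxide and 100% = DMSO wells without peroxide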
Cl transport mod: modulators of human KCC2 chloride dependent transport; KCC2 cells, thallium flux FluoZin-2 fluorescence; actives 2.2% (n = 190,000); B-score of Tl+ flux slope (higher = more flux/activation; lower = inhibition) at 10 µM; AID 1456;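 active means thallium flux slope and its plate-corrected score both differing from the plate sample mean at a set confidence after two filtering rounds, in either direction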;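 further: slope of fluorescence scaled to starting intensity during 10 to 20 s after thallium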
Target sequence (Q9H2X9 whole entry, looked up): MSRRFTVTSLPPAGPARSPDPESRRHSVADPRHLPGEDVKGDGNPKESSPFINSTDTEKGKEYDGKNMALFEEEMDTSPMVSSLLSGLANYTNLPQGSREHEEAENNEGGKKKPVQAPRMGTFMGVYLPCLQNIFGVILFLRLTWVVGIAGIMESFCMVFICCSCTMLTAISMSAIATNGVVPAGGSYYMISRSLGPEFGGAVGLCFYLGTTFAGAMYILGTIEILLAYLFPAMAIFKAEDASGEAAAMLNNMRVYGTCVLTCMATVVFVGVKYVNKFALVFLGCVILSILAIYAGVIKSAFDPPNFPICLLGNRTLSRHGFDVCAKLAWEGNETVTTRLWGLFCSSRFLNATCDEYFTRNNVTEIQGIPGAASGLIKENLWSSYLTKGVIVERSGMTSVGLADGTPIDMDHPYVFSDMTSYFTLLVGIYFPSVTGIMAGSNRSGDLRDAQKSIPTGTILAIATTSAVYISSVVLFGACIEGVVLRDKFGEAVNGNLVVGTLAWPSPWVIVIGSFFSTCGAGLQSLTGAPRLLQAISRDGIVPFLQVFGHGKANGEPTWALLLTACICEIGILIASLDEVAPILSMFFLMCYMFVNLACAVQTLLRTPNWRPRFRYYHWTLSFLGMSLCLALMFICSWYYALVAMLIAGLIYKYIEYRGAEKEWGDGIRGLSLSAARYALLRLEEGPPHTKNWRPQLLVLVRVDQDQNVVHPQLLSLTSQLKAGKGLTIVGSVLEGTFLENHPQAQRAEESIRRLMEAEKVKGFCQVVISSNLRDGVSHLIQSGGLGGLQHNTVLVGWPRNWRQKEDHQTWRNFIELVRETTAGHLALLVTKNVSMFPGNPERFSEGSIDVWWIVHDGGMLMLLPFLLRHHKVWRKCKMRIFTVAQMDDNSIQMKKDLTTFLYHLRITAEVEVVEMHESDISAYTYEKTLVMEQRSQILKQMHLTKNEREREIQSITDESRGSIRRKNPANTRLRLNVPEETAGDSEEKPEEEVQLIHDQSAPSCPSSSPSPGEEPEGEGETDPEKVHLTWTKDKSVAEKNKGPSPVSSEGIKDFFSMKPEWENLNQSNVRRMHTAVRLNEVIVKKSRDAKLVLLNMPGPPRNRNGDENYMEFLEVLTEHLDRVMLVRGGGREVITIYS
PHOSPHO1 inh: blocks human PHOSPHO1 phosphatase activity; actives 1.1% (n = 290,000); Q8TCT1; inhibition, % at 13.3 µM; recombinant PHOSPHO1, absorbance phosphatase assay; in the data active means inhibition above about 60%
KCC2 secondary: KCC2 (human) modulation, secondary assay; shares compounds with Cl transport mod; HEK293-KCC2, thallium flux, FluoZin2 fluorescence; stronger effect = higher value; normalised thallium flux (F/F0 slope) at 10 µM; actives 15% (n = 3,700);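 active means thallium flux slope above the same plate's solvent-only control mean plus 3 SD; inconclusive means the two replicate wells disagree; inactive means no significant difference from solvent-only control wells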
KCC2 bumet counter: thallium flux despite bumetanide block in KCC2 cells, secondary assay 3 | normalized thallium flux at 10 µM | HEK293-KCC2 + bumetanide/ouabain, thallium flux FluoZin2; stronger effect = higher value | actives 49% (n = 3,700) | shares compounds with Cl transport mod | AID 1714;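 active means thallium entry rate above the same plate's blocked-transporter control wells by more than 3 SD; inconclusive means the two repeat wells disagree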;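 further: raw slope of fluorescence over initial fluorescence between 10 and 20 s after thallium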
KCC2 sec2: KCC2 (human) modulation, second secondary assay | normalized thallium flux at 10 µM | shares compounds with Cl transport mod | actives 23% (n = 3,700) | HEK293-KCC2, thallium flux FluoZin2 fluorescence; actives lie on both sides; F/F0 rise rate, 10–20 s post-thallium;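 active means thallium flux slope more than 3 SD above or below the plate's solvent-only control mean, mostly below; inconclusive means the two repeat wells disagreed; inactive means no significant shift from solvent-only controls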;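 further: raw slope with 0.1% DMSO as baseline and bumetanide as block control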
HEK293 Tl flux: parental HEK flux effect, counter-screen. actives 46% (n = 3,700). shares compounds with Cl transport mod. thallium flux rate (normalised fluorescence) at 10 µM. HEK293 parental cells, thallium flux FluoZin2, ouabain; baseline-ratio fluorescence slope, 10–20 s after thallium;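 active means thallium flux rate significantly above the same plate's solvent-only control wells, beyond their mean plus 3 SD; inconclusive means the two replicate wells gave conflicting results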
KCC2 retest ouab: confirmation of human KCC2 modulators with ouabain | actives 48% (n = 3,700) | AID 1717 | raw Tl+ flux slope (below DMSO = inhibition, above = activation) at 10 µM | shares compounds with Cl transport mod | HEK293-KCC2, thallium flux FluoZin2 fluorescence; bidirectional: low = inhibitor, high = activator;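 active means thallium flux slope beyond 3 SD from same-plate DMSO control mean in most replicates, usually higher, sometimes lower; inconclusive means repeat tests gave conflicting results; inactive means no significant difference from controls in most replicates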;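 further: slope of initial-normalized fluorescence between seconds 10 and 20 after thallium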
HEK counter2: acts in parental HEK cells, second KCC2 counter-screen; shares compounds with Cl transport mod; HEK293 parental, thallium flux FluoZin-2 fluorescence slope; thallium flux slope at 10 µM; actives 33% (n = 3,700);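 active means thallium flux slope above the same plate's solvent-control mean plus 3 SD in both duplicate wells; inconclusive means duplicate wells that disagreed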;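 further: run without ouabain in cells lacking the KCC2 cotransporter; slope of fluorescence scaled to its starting value between 10 and 20 s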
* marks the source's active call; other numbers are inactive results.

For CCCNC(=O)c1nnsc1S(=O)c1ccc(Cl)cc1 (centres undefined) the results were Calb FLC 1.7, Cardio protect -21.1, Cl transport mod 0.357 and PHOSPHO1 inh -15.8.
For CC(CC(=O)O)CC(=O)Nc1cc(C(F)(F)F)cc(C(F)(F)F)c1 (centres undefined) the results were Calb FLC -0.7, Efflux pump inh -0.1, Cardio protect 5.0, Cl transport mod -0.034 and PHOSPHO1 inh 11.5.
Screening COc1ccc(N=Nc2ccc(O)c3ncccc23)cc1 returned Calb FLC 2.5, Efflux pump inh 0.3, Cardio protect 22.4, Cl transport mod 32*, PHOSPHO1 inh 25.1, KCC2 secondary 0.0188, KCC2 bumet counter 0.0344*, KCC2 sec2 0.0319, HEK293 Tl flux 0.02*, KCC2 retest ouab 0.0269* and HEK counter2 0.0189*.
For COc1ccc(OC)c(Cc2nnc(CCC(=O)N3CCCCC3c3nccs3)o2)c1 (centres undefined) the results were Calb FLC 2.7, Efflux pump inh 0.0, Cardio protect 0.6, Cl transport mod 0.512 and PHOSPHO1 inh 6.4.
For Cc1cccc(/N=C/c2c(C)[nH]n(-c3ccccc3)c2=O)n1 the results were Calb FLC -5.6, Efflux pump inh 0.1, Cardio protect -3.0, Cl transport mod 17.7*, PHOSPHO1 inh 41.2, KCC2 secondary 0.00982, KCC2 bumet counter 0.0321*, KCC2 sec2 0.0297, HEK293 Tl flux 0.0124*, KCC2 retest ouab inconclusive and HEK counter2 inconclusive.
Screening O=c1cc(O)n(Cc2ccc(F)cc2)c(=O)[nH]1 returned Calb FLC -2.8, Efflux pump inh 0.0, Cardio protect -0.4 and PHOSPHO1 inh 52.2.
Cc1cc2oc(=O)cc(CN3CCCCC3)c2cc1C was read as Calb FLC 0.1, Efflux pump inh 0.1, Cardio protect 0.4 and PHOSPHO1 inh 36.0.
For C(=N\Nc1nc2ccccc2[nH]1)/c1ccccn1 the results were Calb FLC -3.0, Cardio protect -28.2, Cl transport mod 0.0107 and PHOSPHO1 inh 2.0.
`CCCN1C(=O)/C(=C/c2ccc(C)o2)NC1=S` gave Calb FLC 1.4, Efflux pump inh -0.1, Cl transport mod 82.7*, PHOSPHO1 inh -17.0, KCC2 secondary 0.0216*, KCC2 bumet counter 0.12*, KCC2 sec2 inconclusive, HEK293 Tl flux 0.0495*, KCC2 retest ouab 0.0846* and HEK counter2 0.0178*.
For COCCCn1c(=S)[nH]c2ncccc2c1=O the results were Calb FLC -3.3, Efflux pump inh -0.2, Cardio protect 6.7, Cl transport mod 3.58 and PHOSPHO1 inh 12.4.
Screening COc1ccc(C(O)c2nc(-c3cccs3)cs2)cc1 (centres undefined) returned Cardio protect -1.5.
`O=C(N/N=C/c1ccc([N+](=O)[O-])s1)c1ccncc1` gave Calb FLC 3.4, Efflux pump inh 0.1, Cardio protect -2.2, Cl transport mod 1.14 and PHOSPHO1 inh -11.4.
For O=C(NC(=S)Nc1ccc(CN2CCOCC2)cc1)c1ccc(-c2ccc(Br)cc2)o1 the results were Calb FLC 22.7, Efflux pump inh 0.1, Cl transport mod 5.31*, PHOSPHO1 inh 12.9, KCC2 secondary 0.00962, KCC2 bumet counter 0.00631, KCC2 sec2 0.0329, HEK293 Tl flux 0.0175*, KCC2 retest ouab inconclusive and HEK counter2 0.0112.
NC(=O)COc1ccccc1/C=C1/SC(=O)N(CC(=O)N2CCc3ccccc3C2)C1=O was read as Calb FLC 36.9, Efflux pump inh 0.0, Cardio protect -4.0, Cl transport mod -3.36*, PHOSPHO1 inh 25.7, KCC2 secondary 0.0058, KCC2 bumet counter 0.00485, KCC2 sec2 0.0234*, HEK293 Tl flux 0.00696, KCC2 retest ouab 0.0161* and HEK counter2 0.00906.
Screening CCCCN(C(=O)c1ccc(S(=O)(=O)N(CC)CC)cc1)c1c(N)n(CCC)c(=O)[nH]c1=O returned Calb FLC -5.4, Efflux pump inh 0.1, Cardio protect -0.1 and PHOSPHO1 inh -6.0.
Screening CNC(=O)C(=O)Nc1nc(C23CC4CC(CC(C4)C2)C3)cs1 returned Calb FLC -11.8, Efflux pump inh 0.7, Cardio protect 9.1, Cl transport mod 3.87*, PHOSPHO1 inh 35.3, KCC2 secondary 0.00718, KCC2 bumet counter 0.0117*, KCC2 sec2 0.0277, HEK293 Tl flux 0.0127*, KCC2 retest ouab inconclusive and HEK counter2 0.0125*.
`COc1ccc(C(=O)CSC2=C(C#N)C3(CCCCC3)C(C#N)=C(N)N2)cc1` gave Calb FLC -0.1, Efflux pump inh -0.3, Cardio protect -5.9, Cl transport mod -2.87, PHOSPHO1 inh 11.2, KCC2 secondary 0.00734, KCC2 bumet counter 0.00516, KCC2 sec2 0.034, HEK293 Tl flux 0.00641*, KCC2 retest ouab 0.0156* and HEK counter2 0.0112.
Screening CCOC(=O)c1c(S(=O)(=O)N2CCCC(C(=O)Nc3cccc(C)n3)C2)c(C)n(C)c1C (centres undefined) returned Calb FLC 1.5, Efflux pump inh -0.1, Cardio protect -2.5 and PHOSPHO1 inh 35.5.
For CCN(CC(=O)Nc1ccccc1C(F)(F)F)C(=O)c1cccc(N2C(=O)CCC2=O)c1 the results were Calb FLC -6.9, Efflux pump inh -0.1 and Cardio protect -0.2.
Screening CC(=O)c1ccc(C(=O)NC2CC(C)(C)Cc3c2cnn3-c2ccccc2)cc1 (centres undefined) returned Calb FLC 4.2, Efflux pump inh 0.0, Cardio protect 7.7 and PHOSPHO1 inh -1.9.
CCOc1ncccc1C(=O)OCC(=O)c1ccc[nH]1 was read as Calb FLC 5.9, Efflux pump inh 0.0, Cardio protect 15.0, Cl transport mod -4.08*, PHOSPHO1 inh -5.2, KCC2 secondary 0.0104, KCC2 bumet counter 0.00694, KCC2 sec2 0.0333, HEK293 Tl flux 0.00434, KCC2 retest ouab 0.0207 and HEK counter2 0.0118.
For Cc1c(C(=O)NCCSCc2ccc(F)cc2)cnn1-c1ccc(Cl)cc1 the results were Calb FLC -4.0, Efflux pump inh 0.2, Cardio protect -1.4, Cl transport mod -3.83*, PHOSPHO1 inh 28.5, KCC2 secondary 0.00704, KCC2 bumet counter 0.00473, KCC2 sec2 inconclusive, HEK293 Tl flux 0.00642, KCC2 retest ouab 0.0169* and HEK counter2 0.00983.
